Among the test systems are NCI-H23 lung; NCI-H226 lung; NCI-H322M lung; HOP-62 NSCLC; NCI-H460 lung; HOP-92 NSCLC; NCI-H522 lung; A549/ATCC NSCLC; 786-0 renal; COLO 205 colon; DU-145 prostate; MALME-3M melanoma; MDA-MB-231 breast; SF-268 CNS; SF-295 CNS; SF-539 CNS; UACC-257 melanoma; M14 melanoma; K-562 leukemia; RXF 393 renal.
Assay in all cases: NCI-60 one-dose screen, 48 h (100 = growth as untreated, 0 = no growth, -100 = all killed)
What all share (conditions): 10 µM unless noted

SMILES strings stand for the structures. Compounds without any hit were thinned out: in the full panel of roughly 83,000, 20% have a hit.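 For each line, cells grew in 96-well plates with the test compound present at a single concentration for 48 hours.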 Unmarked numbers belong to inactive results. Active and inactive are the calls of the source. Rule for the calls: active = growth percent below 10; inactive = the rest.

With `CCOC(=O)c1c(SC)nn(-c2cc(=O)[nH]c3ccc(Br)cc23)c1N`, the growth in the test with NCI-H23 lung is 96%; in the test on NCI-H226 lung it was 99.2%; in the test with NCI-H322M lung, 106%; in the test on HOP-62 NSCLC, 89.7%; in the test on NCI-H460 lung, 87.8%; in the test on HOP-92 NSCLC, 95.8%. Further, the growth in the test on NCI-H522 lung was 95.1%; with A549/ATCC NSCLC, 98.1%; in the test on 786-0 renal, 97.6%; with COLO 205 colon, 98.2%; with DU-145 prostate, 94.6%; in the test on MALME-3M melanoma, 105%. Besides, the growth was 110% in the test on MDA-MB-231 breast; 90.7% in the test with SF-268 CNS; 107% in the test with SF-295 CNS; 102% in the test with SF-539 CNS; 112% with UACC-257 melanoma; 109% with M14 melanoma.

In the case of `O=S(=O)(c1ccccc1)N1CCCc2ccccc21`, the growth is 102% in the test on NCI-H23 lung; 104% in the test with NCI-H226 lung; 99% with NCI-H322M lung; 94.2% with HOP-62 NSCLC; 107% in the test with NCI-H460 lung; 88.5% in the test on HOP-92 NSCLC. Moreover, the growth in the test with NCI-H522 lung is 82.2%; in the test with 786-0 renal it was 102%; with COLO 205 colon, 112%; in the test with DU-145 prostate, 112%; in the test on K-562 leukemia, 97%; in the test on MALME-3M melanoma it was 93.6%. In addition, the growth was 98.8% in the test with MDA-MB-231 breast; 95.5% in the test on SF-268 CNS; 98.5% with SF-295 CNS; 102% with SF-539 CNS; 96.3% in the test with UACC-257 melanoma; 102% with M14 melanoma.

As for `COc1ccc(Nc2nc(N)nc3c2CCc2occc2-3)cc1`, the growth was 92.4% with NCI-H23 lung; 97.1% in the test on NCI-H226 lung; 95.3% in the test with NCI-H322M lung; 98.4% in the test with HOP-62 NSCLC; 108% in the test with NCI-H460 lung; 99.6% in the test with HOP-92 NSCLC. The growth in the test on NCI-H522 lung was 76.9%; in the test with 786-0 renal, 95.5%; in the test on COLO 205 colon it was 116%; in the test on DU-145 prostate, 102%; in the test with K-562 leukemia, 92.4%; in the test on MALME-3M melanoma it was 110%. Moreover, the growth in the test with MDA-MB-231 breast was 99.5%; in the test on RXF 393 renal, 114%; in the test on SF-268 CNS it was 100%; with SF-295 CNS, 86.2%; with SF-539 CNS it was 96.8%; in the test with UACC-257 melanoma, 108%. Besides, the growth in the test with M14 melanoma was 93.6%.

Take `O=C(O)c1cn(C2CC2)c2cc(N3CCN(C(=O)C[n+]4cccc5ccccc54)CC3)c(F)cc2c1=O`: the growth is 84.4% in the test on NCI-H23 lung; 101% in the test with NCI-H226 lung; 102% with NCI-H322M lung; 98.9% in the test on HOP-62 NSCLC; 96.6% in the test with NCI-H460 lung; 95.5% in the test on HOP-92 NSCLC. Further, the growth was -90% (active) in the test on NCI-H522 lung; 98.7% in the test with A549/ATCC NSCLC; 48.5% in the test on 786-0 renal; 34.5% with COLO 205 colon; 91.7% in the test on DU-145 prostate; -41.7% (active) in the test with MALME-3M melanoma. Moreover, the growth in the test with MDA-MB-231 breast is 99.8%; in the test on SF-268 CNS, 68.2%; with SF-295 CNS it was 107%; in the test with SF-539 CNS, 69.1%; in the test on UACC-257 melanoma, 82.3%; in the test on M14 melanoma, 64.8%.

With `CC(c1ccccc1)n1ccnc1CO` (configuration not stated), the growth was 96.5% with NCI-H23 lung; 100% with NCI-H226 lung; 101% with NCI-H322M lung; 105% with HOP-62 NSCLC; 104% in the test with NCI-H460 lung; 66.5% in the test with HOP-92 NSCLC. Moreover, the growth in the test on NCI-H522 lung was 98.8%; with 786-0 renal, 105%; in the test on COLO 205 colon, 106%; in the test with DU-145 prostate it was 113%; with K-562 leukemia, 105%; with MALME-3M melanoma it was 85.5%. Further, the growth in the test on MDA-MB-231 breast was 104%; in the test with RXF 393 renal, 101%; with SF-268 CNS, 107%; with SF-295 CNS, 96.1%; with SF-539 CNS, 106%; in the test with UACC-257 melanoma, 106%. The growth with M14 melanoma is 109%.

As to `CC1=NNC(=O)C1CCC(=O)N/N=C(\C)c1ccc2ccccc2c1` (configuration not stated), the growth in the test on NCI-H23 lung is 104%; with NCI-H226 lung, 99.6%; in the test with NCI-H322M lung it was 122%; in the test with HOP-62 NSCLC, 115%; in the test on NCI-H460 lung it was 108%; with HOP-92 NSCLC it was 94.4%. The growth in the test with NCI-H522 lung was 96.1%; in the test on 786-0 renal, 103%; with COLO 205 colon, 167%; in the test with DU-145 prostate it was 102%; with K-562 leukemia, 97.6%; in the test on MALME-3M melanoma, 120%. Besides, the growth in the test with MDA-MB-231 breast was 111%; with SF-268 CNS, 98.9%; in the test with SF-295 CNS, 323%; with SF-539 CNS, 94.8%; in the test with UACC-257 melanoma it was 99.9%; with M14 melanoma, 113%.

On to `CCc1c(Nc2ccc(C)cc2)nc(N)[nH]c1=O`, for which the growth with NCI-H23 lung was 103%; with NCI-H226 lung it was 102%; in the test on NCI-H322M lung, 103%; in the test on HOP-62 NSCLC it was 98.7%; in the test on NCI-H460 lung, 108%; in the test on HOP-92 NSCLC it was 93.7%. In addition, the growth was 90.5% in the test on NCI-H522 lung; 100% with 786-0 renal; 108% in the test on COLO 205 colon; 111% with DU-145 prostate; 94.7% in the test on K-562 leukemia; 98.6% in the test on MALME-3M melanoma. The growth in the test on MDA-MB-231 breast was 94.7%; in the test on RXF 393 renal, 109%; in the test on SF-268 CNS, 102%; in the test with SF-295 CNS, 98.3%; in the test on SF-539 CNS it was 101%; in the test on UACC-257 melanoma it was 102%. Besides, the growth with M14 melanoma was 100%.

As for `C=C(C)[C@@H]1CC[C@]2(C(=O)NCCCN(CCC#N)CCC#N)CC[C@]3(C)[C@H](CC[C@@H]4[C@@]5(C)CCC(=O)C(C)(C)[C@@H]5CC[C@]43C)[C@@H]12`, the growth was 109% in the test on NCI-H23 lung; 102% with NCI-H226 lung; 104% in the test with NCI-H322M lung; 105% in the test with HOP-62 NSCLC; 104% with NCI-H460 lung; 82.4% in the test with HOP-92 NSCLC. Moreover, the growth in the test with NCI-H522 lung is 93.5%; in the test on A549/ATCC NSCLC, 91.2%; in the test with 786-0 renal, 94.2%; in the test on COLO 205 colon it was 111%; in the test with DU-145 prostate it was 105%; with MALME-3M melanoma it was 105%. Further, the growth in the test on MDA-MB-231 breast is 103%; in the test on SF-268 CNS, 94.6%; with SF-295 CNS it was 99.8%; in the test with SF-539 CNS, 94.2%; in the test on UACC-257 melanoma, 91.4%; with M14 melanoma it was 99%.

Values taken from PubChem BioAssay (NCI).
